Assay outcomes (PubChem)
Rows were chosen to be rich in hits. Some 4.5% of all compounds tested hit in one or more screens of this group.
FXN GAA850 act – FXN promoter activators, primary screen, cell-based, luciferase luminescence, HEK293 lucGAA850; AID 540364, 2011; HEK293 lucGAA850 FXN promoter luciferase reporter, 24 h; percent of 10 µM SAHA response; activation, % at 6 µM; actives 0.56% (n = 360,000);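 active = activation above the average of all compounds screened plus 3 SD, cutoff fixed separately per campaign, cut at about 7.5% in these data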;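 also: 0% = DMSO wells and 100% = 10 µM SAHA wells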
ssDAF12 agonist – S. stercoralis DAF-12 nuclear receptor activators, primary screen, cell-based, luminescence, HEK293, GRIP1 co-expression, lit1-tk-luc. Nuclear hormone receptor DAF-12 (Strongyloides stercoralis). HEK293 ssDAF-12/GRIP1 lit1-tk-luc reporter; % of 3 µM dafachronic acid response. activation, % at 6.8 µM. actives 1% (n = 370,000). AID 652126, 2013;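 active = activation above the mean over all tested compounds plus 3 SD, cut at about 0.9% in these data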;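 also: 0% = DMSO-only wells and 100% = 3 µM delta7-dafachronic acid wells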
DAX1 inh-1 – DAX1 (NR0B1) inhibitors, primary screen, cell-based, HEK293, Gal4-DAX1, luciferase luminescence; inhibition, % at 6.75 µM; Nuclear receptor subfamily 0 group B member 1 (Homo sapiens), P51843; AID 504766, 2011; actives 0.99% (n = 340,000); HEK293 Gal4-DAX1 luciferase reporter;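 active = inhibition above the mean over all tested compounds plus 3 SD, cut at about 4.2% in these data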;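 also: 0% = DAX1-transfected cells with DMSO and 100% = empty-vector control cells with DMSO; inhibition shows as a rise in luminescence from relieved DAX1 repression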
DAX1 inh-2 – DAX1 (NR0B1) inhibitors on StAR promoter, primary screen, cell-based, luminescence, SF-1 (NR5A1), full-length DAX-1; HEK293T StAR-luciferase reporter, SF-1/DAX-1 repression relief; inhibition, % at 6.8 µM; actives 1.1% (n = 370,000);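 active = inhibition above the mean over all tested compounds plus 3 SD, cut at about 3.6% in these data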;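 also: 0% = DAX-1 cells with DMSO and 100% = cells lacking DAX-1 with DMSO; higher inhibition means more luminescence from relief of DAX-1 repression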
hgDAF12 agonist – H. glycines DAF-12 receptor agonists, primary screen, cell-based, luminescence, HEK293, GAL4 fusion, UAS-luciferase. Nuclear hormone receptor DAF-12 (Heterodera glycines), GAL4 fusion. HEK293 GAL4-hgDAF12 UAS-luciferase reporter, agonist luminescence; normalized to butyrate control. activation, % at 6.8 µM. actives 1.8% (n = 370,000);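 active = activation above a cutoff set at the mean of all screened compounds plus 3 SD, cut at about 10% in these data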;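 also: 0% = DMSO wells and 100% = sodium butyrate wells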
hcDAF-12 act – H. contortus DAF-12 nuclear receptor activators, primary screen, cell-based, luminescence, HEK293, lit1-tk-luc reporter; HEK293 hcDAF-12 lit1-tk-luc reporter; 0% DMSO, 100% Δ7-dafachronic acid; activation, % at 6.8 µM; actives 1.4% (n = 370,000);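 active = activation above the mean of all tested compounds plus 3 SD, cut at about 5.5% in these data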;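 also: 100% = response to 3 µM Δ7-dafachronic acid high control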
DAX1 conf – DAX1 (NR0B1) inhibitors relieving SF-1 repression, confirmation, cell-based, luminescence, HEK293T, full-length DAX-1, SF-1 activated StAR promoter; shares compounds with DAX1 inh-2; HEK293T StAR-promoter luciferase reporter, SF-1/DAX-1 repression; inhibition, % at 6.8 µM; actives 87% (n = 2,400);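 active = inhibition above the average of every tested compound plus 3 SD, cut at about 3.8% in these data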;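 also: 0% = DAX-1 cells with DMSO and 100% = no DAX-1 control cells with DMSO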
Target sequence (P51843 whole entry, looked up): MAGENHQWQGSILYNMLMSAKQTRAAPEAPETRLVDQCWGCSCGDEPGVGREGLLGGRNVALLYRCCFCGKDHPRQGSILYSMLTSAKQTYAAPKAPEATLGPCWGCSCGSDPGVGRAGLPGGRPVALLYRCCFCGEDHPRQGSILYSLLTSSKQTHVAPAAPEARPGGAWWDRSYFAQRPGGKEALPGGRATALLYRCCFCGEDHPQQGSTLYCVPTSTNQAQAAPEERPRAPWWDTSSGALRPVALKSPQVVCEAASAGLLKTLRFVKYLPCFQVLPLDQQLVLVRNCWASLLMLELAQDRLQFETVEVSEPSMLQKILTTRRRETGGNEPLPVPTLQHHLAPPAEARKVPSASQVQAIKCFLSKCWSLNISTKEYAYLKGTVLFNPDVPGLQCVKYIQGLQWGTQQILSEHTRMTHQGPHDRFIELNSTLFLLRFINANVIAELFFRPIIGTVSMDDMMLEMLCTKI
SF1 mutant ctr – StAR reporter signal changes without DAX1, counter-screen for DAX1 inhibitor project, cell-based, luminescence, AF-2 mutant SF-1, transactivation | shares compounds with DAX1 inh-2 | HEK293 StAR-luciferase, SF-1 AF2 mutant | inhibition, % at 6.8 µM | actives 78% (n = 2,400);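 active = inhibition above the mean of all tested compounds plus 3 SD, cut at about 3% in these data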;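 also: 0% = DAX-1 transfected cells with DMSO and 100% = cells without DAX-1 with DMSO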
Starred values were filed as active, the others as inactive; . = no result given.

SMILES	FXN GAA850 act	ssDAF12 agonist	DAX1 inh-1	DAX1 inh-2	hgDAF12 agonist	hcDAF-12 act	DAX1 conf	SF1 mutant ctr
CC(=O)OCCCN1CCC2(CCC(c3ccccc3)CC2)C1=O (stereo unspecified)	.	-1	.	-1	-2	-2	.	.
CCCCCCCCN1C(=O)[C@@H](CC(=O)NCc2cccc(C(F)(F)F)c2)C[C@@]2(C(=O)OC)C1=C[C@H](C(C)(C)C)O[C@@H]2C	.	-1	.	0	1	2	.	.
Cc1cc(C)n(-c2nc3ccccc3nc2Nc2ccc(CC(=O)O)cc2)n1	0	-1	0	-2	0	2	.	.
CC(=O)Nc1cccc(-c2cccc3nccn23)c1	2	-1	.	5.4*	10	2	5.6*	3.7*
CCOC(=O)c1csc(NC(=O)c2cccs2)n1	2	0	1	8.7*	10	4	10*	6.7*
O=C(C[C@H]1C(=O)N(CCc2ccccc2)C[C@@H]1c1ccccc1)Nc1ccccc1	0	-1	2	0	3	0	.	.
O=C(NCCS(=O)(=O)NCCc1ccccc1)c1ccccc1	0	0	1	4.7*	3	1	3	1
CCCCC(=O)N1CCN(c2nc3ccc(F)cc3s2)CC1	4	-1	0	5.2*	5	2	3	3.8*
N/C(=N\OC(=O)CSc1ccccc1)c1ccccn1	2	0	2	7.0*	10	1	5.3*	4.7*
c1ccc(C2=NNC(=NC3CC3)SC2)cc1	-4	1	-2	6.8*	12*	5	5.3*	2
O=C(Nc1nnc(C2CC2)s1)c1cncc(Br)c1	3	-1	1	4.8*	7	1	5.9*	3.9*
COC(=O)c1ccc(/C=N/OCC(=O)NC2CCCC(C)C2C)cc1 (stereo unspecified)	0	-1	2	0	-2	-1	.	.
O=c1[nH]n(-c2ccc(F)cc2)c2ncccc12	1	-1	0	0	0	-1	.	.
CC1(C)C=Cc2cc(-c3coc4cc(O)cc(O)c4c3=O)cc(O)c2O1	1	0	1	1	6	2	.	.
O=C(NCC1CCCO1)c1ccc(-c2ccccc2Cl)o1 (stereo unspecified)	4	0	2	7.3*	13*	3	11*	6.0*
CCc1ccc(NC(=O)C(=S)NC2CCCCC2)cc1	8	-1	2	1	8	2	.	.
COc1ccc(OC)c(S(=O)(=O)NCC2CCN(C(=O)C(=O)c3cccs3)CC2)c1	.	-1	.	1	1	1	.	.
COc1ccc(C(=O)Nc2ccnn2C2CCN(C(=O)c3cccnc3)CC2)cc1	1	-1	1	1	5	-1	.	.
C=CCSc1nnc(NC(=O)C2=COCCO2)s1	5	0	3	6.8*	8	5.7*	7.1*	6.6*
CC(=O)c1cccc(NC(=O)/C(=C\c2ccco2)NC(=O)c2ccco2)c1	1	-1	1	4.9*	0	-1	1	1
Cn1c(=O)c2nc(Cl)c(-c3ccccc3)nc2n(C)c1=O	2	-1	2	0	0	-1	.	.
CCCn1c(C)cc(C(=O)COC(=O)c2cc(=O)[nH]c3ccccc23)c1C	-1	1	-1	5.4*	11*	6.5*	9.3*	3.1*
C[C@H](O)[C@@H]1CN2CCc3c([nH]c4c(-c5ccccc5)cccc34)[C@@H]2C[C@@H]1N(C)CC1CCCCC1	.	0	.	0	3	1	.	.
CC(C)(C)C1CCC(=NNc2nc3ccccc3[nH]2)CC1 (stereo unspecified)	-1	-1	0	0	0	0	.	.
CCOC(=O)c1sc(=NC(=O)c2ccc(F)cc2)n(C)c1C	8	0	1	6.8*	7	6.0*	15*	7.4*
SMILES	FXN GAA850 act	ssDAF12 agonist	DAX1 inh-1	DAX1 inh-2	hgDAF12 agonist	hcDAF-12 act	DAX1 conf	SF1 mutant ctr
C(=N\Nc1nc2ccccc2[nH]1)/c1ccccn1	-9	-1	-5	-1	-3	3	.	.
CCN(CC(=O)Nc1cccc(OC)c1)C(=O)c1ccco1	2	-1	0	0	1	-3	.	.
COc1ccc(-n2c(=O)c(NC(=O)c3ccccc3)c3n(c2=S)CCCCC3)cc1	-1	-1	1	4.9*	0	-2	0	0
COc1ccc(N=C2C(=S)N(c3ccc(OC)cc3)C(=NS(=O)(=O)c3ccccc3)N2c2ccccc2)cc1	0	0	2	8.2*	13*	5	2	4.2*
COc1cccc(NC(=O)Nc2ccc3c(c2)OCO3)c1	6	0	1	8.4*	10	3	6.2*	4.9*
COC(=O)C1CN(Cc2ccccc2)CCS(=O)(=O)N1Cc1ccc(C(F)(F)F)cc1 (stereo unspecified)	.	-2	.	-2	0	-1	.	.
COc1cc(C)ccc1OCc1cc(C(=O)N2CCCCCCC2)no1	3	1	1	4.6*	9	2	5.4*	3.5*
O=S(=O)(Nc1cccc(-c2ccc(N3CCCCCC3)nn2)c1)c1cccc(F)c1	5	0	1	4.6*	5	1	6.9*	4.4*
